Screens from PubChem BioAssay.
Eya2 phos inh = blocks the phosphatase activity of human Eya2; O00167; recombinant Eya2, OMFP fluorescence dephosphorylation (OMFP is methylfluorescein phosphate); Potency, µM (titrated, usually from 76.9 µM), usual class: inhibitors; 330,000 compounds, 0.006% hits
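Eya2 protein (added as 0.2 uM solution) was preincubated with compound for 10 min at ambient temperature in 50 mM HEPES pH 7.5, 50 mM NaCl, 5 uM MgCl2, 0.05% BSA, 1 mM DTT. OMFP (added at 50 uM) then reacted 10 min; fluorescence read at 485/525 nm.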
TrxR1 substrate = rat thioredoxin reductase 1 substrate activity. 390,000 compounds, 0.01% hits. Potency, µM (top dose mostly 114 µM). purified TrxR1 substrate turnover, NADPH consumption readout; note: nearly all actives have a fitted effect of over 50% in size
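Rat TrxR1, dispensed at 90 nM, was prereduced with 400 uM NADPH (final) for 5 min at ~22 deg C, then incubated with compound 15 min before 400 uM selenite. A first-read NADPH fluorescence drop versus no-compound background flagged substrates.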
RGS4 inh = inhibitors of human regulator of G protein signaling 4 | P49798 | Transcreener GDP fluorescence polarization, RGS4-accelerated GTP hydrolysis | Potency, µM (top dose mostly 114 µM), most hits filed as inhibitors | 390,000 compounds, 0.039% hits | AID 504845; note: nearly all actives have a fitted effect of over 75% in size
Target sequence (P49798 whole entry, looked up): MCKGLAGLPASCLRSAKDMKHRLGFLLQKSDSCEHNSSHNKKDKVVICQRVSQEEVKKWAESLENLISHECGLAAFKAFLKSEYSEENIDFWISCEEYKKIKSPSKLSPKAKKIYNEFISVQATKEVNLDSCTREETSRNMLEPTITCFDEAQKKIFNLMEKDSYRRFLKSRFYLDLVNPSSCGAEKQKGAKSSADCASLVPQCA
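MLSMR compounds (23 nl, pin-transferred) preincubated 10 min at room temperature with a 500nM (2x) first reagent, then RGS4 at 900nM (2x) plus Transcreener GDP mix added; fluorescence polarization (620/688 nm) read before and after 90 min at 30 °C.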
mIDH1 inhibitor = blocks human mutant IDH1 R132H enzyme | 390,000 compounds, 0.093% hits | Potency, µM (top dose mostly 76.6 µM), hits mostly inhibitors | AID 602179 | IDH1-R132H enzyme, NADPH consumption, diaphorase/resazurin fluorescence; note: nearly all actives have a fitted effect of over 65% in size
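IDH1-R132H (0.5 ug/mL dispensed) in pH 7.5 Tris buffer was preincubated 30 min with compound, then given a substrate mix of 0.016 mM NADPH and 2 mM alpha-KG for 80 min at room temperature; remaining NADPH was read by diaphorase/resazurin fluorescence.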
TrxR1 inh-1 = rat TrxR1 inhibition; 390,000 compounds, 1% hits; recombinant rTrxR1, NADPH fluorescence consumption, selenite substrate; O89049; Potency, µM (series often up to 114 µM), usual class: inhibitors; note: nearly all actives have a fitted effect of over 65% in size
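Rat TrxR1 (90 nM in the dispensed reagent) was pre-reduced with 400 uM NADPH for 5 min at room temperature, then incubated with compound for 15 min. After 400 uM selenite was added, NADPH fluorescence (Ex 340/Em 450 nm) was followed for 8 min.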
TRb SRC2 Alpha = disrupts human TRb binding to SRC2 peptide in AlphaScreen. AlphaScreen TRb LBD-SRC2 peptide binding, luminescence. shares compounds with TrxR1 inh-1. Potency, µM. 30 compounds, 50% hits; calls by dose curve
Target sequence (P10828 whole entry, looked up, the tested form may be a part): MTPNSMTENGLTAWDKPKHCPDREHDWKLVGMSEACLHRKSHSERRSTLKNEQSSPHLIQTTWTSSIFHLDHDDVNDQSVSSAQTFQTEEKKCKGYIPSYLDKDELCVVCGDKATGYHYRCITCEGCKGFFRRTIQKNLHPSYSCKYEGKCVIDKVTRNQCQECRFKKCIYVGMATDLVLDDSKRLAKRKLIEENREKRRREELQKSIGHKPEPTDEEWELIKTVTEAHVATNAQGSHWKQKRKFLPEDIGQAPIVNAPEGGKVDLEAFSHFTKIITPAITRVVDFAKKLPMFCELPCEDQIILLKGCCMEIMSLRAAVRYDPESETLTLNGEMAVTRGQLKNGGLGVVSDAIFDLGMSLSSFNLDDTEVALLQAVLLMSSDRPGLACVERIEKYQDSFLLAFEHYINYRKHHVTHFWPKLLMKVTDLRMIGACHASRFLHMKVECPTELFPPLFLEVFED
HepG2 tox = HepG2 cytotoxicity, 72 h ATP readout; Potency, µM; AID 2447; 40 compounds, 50% hits; shares compounds with TrxR1 inh-1; HepG2 viability, ATP luminescence (CellTiter-Glo), 72 h; calls by dose curve
AR SRC2 FP = disrupts human androgen receptor binding to SRC2 peptide | shares compounds with TrxR1 inh-1 | AR-LBD Tx-SRC2-3 fluorescence polarization, 3 h | calls only | 25 tested, under 10 active; call rule not given here
PPARg DRIP2 FP = selectivity of TRb-SRC2 inhibitors: human PPARgamma coactivator binding inhibition | shares compounds with TrxR1 inh-1 | PPARg LBD / Texas Red DRIP-2 peptide, fluorescence polarization, 3 h | Potency, µM | 25 tested, under 10 active; calls by dose curve
VDR SRC2 FP = VDR-SRC2 (human) interaction inhibition, selectivity; 25 tested, under 10 active; VDR LBD/SRC2-3 peptide, fluorescence polarization, 3 h; Potency, µM; shares compounds with TrxR1 inh-1; calls by dose curve
TRb SRC2 FluoFP = disrupts human TRb binding to fluorescein-SRC2 peptide; shares compounds with TrxR1 inh-1; TRb LBD / fluorescein-SRC2 peptide, fluorescence polarization; Potency, µM; 20 tested, under 10 active; AID 2487; call rule not given here
GR inh = counter-screen for TrxR1 inhibitors: human glutathione reductase inhibition; shares compounds with TrxR1 inh-1; purified GR, DTNB reduction absorbance 405 nm kinetic; activity change, negative = inhibition, % at 57.1 µM; 55 tested, under 10 active; AID 652020
TrxR1 inh-2 = blocks rat thioredoxin reductase 1 in hit validation. Potency, µM, most hits filed as inhibitors. 55 compounds, 50% hits. recombinant TrxR1, NADPH fluorescence consumption, selenite substrate. shares compounds with TrxR1 inh-1
TrxR1 insulin = TrxR1 inhibition in insulin mechanism assay; TrxR1 Trx-coupled insulin reduction, NADPH absorbance 340 nm; 55 compounds, 20% hits; shares compounds with TrxR1 inh-1; AID 652037; Potency, µM;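 active = compounds with a measured potency under 100 micromolar; inconclusive = filed, but no rule given; inactive = potency at or above that, or unmeasurable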
TrxR1 inh-3 = inhibitors of rat thioredoxin reductase 1, DTNB reduction; purified TrxR1, DTNB reduction, A412; 55 compounds, 90% hits; Potency, µM; shares compounds with TrxR1 inh-1;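 active = a half-inhibiting concentration could be measured and was below 100 µM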
Large screens that a line does not name were inactive (follow-up assays come after a bar, where shown); ! = not confirmed by another sample. Sampled rows, rich in hits. Any-hit rate of the full collection: about 1.1%. Unless noted, calls come from the whole dose curve; as a rule, active = well fitted curve in the direction sought with a large enough effect; inconclusive = small, poorly fitted or top-dose-only effect, or another doubt; inactive = no such curve, though single readings can be large; an effect the other way counts as inactive or inconclusive.

Cc1[nH]c2ccccc2c1C(=O)C(C)OC(=O)c1ccc(Cl)nc1 (stereo unspecified)	none
CCCOc1ccc(N2C(=O)CC(N3CCN(c4ccc([N+](=O)[O-])cc4)CC3)C2=O)cc1 (stereo unspecified)	none
CS(=O)(=O)c1ccc(C(=O)OCC(=O)NC(=O)C2CCCCC2)cc1[N+](=O)[O-]	TrxR1 inh-1 3.2µM | TRb SRC2 Alpha 0.6µM | HepG2 tox 23µM | AR SRC2 FP inactive | PPARg DRIP2 FP 22µM | VDR SRC2 FP inactive | TRb SRC2 FluoFP 11µM
CCOc1ccc(C2=C(C(C)=O)Sc3nnc(C)n3N2C(C)=O)cc1	mIDH1 inhibitor inconclusive (no result: Eya2 phos inh)
O=C(COC(=O)c1ccc(C(F)(F)F)cc1)NC(=O)C1CCCCC1	none (no result: Eya2 phos inh, mIDH1 inhibitor) | TRb SRC2 Alpha inactive | HepG2 tox inactive | TRb SRC2 FluoFP inactive
CC1(C)C2CCC1(C)C(NC(=O)COC(=O)c1ccc(S(C)(=O)=O)c([N+](=O)[O-])c1)C2 (stereo unspecified)	TrxR1 inh-1 3.5µM (no result: Eya2 phos inh, mIDH1 inhibitor) | TRb SRC2 Alpha 6.8µM | HepG2 tox 23µM | AR SRC2 FP inactive | PPARg DRIP2 FP inactive | VDR SRC2 FP 40µM | TRb SRC2 FluoFP 3.3µM
Cc1cccc(C(=O)Nc2nnc(S(=O)(=O)N(C)Cc3ccco3)s2)c1	TrxR1 inh-1 45µM! | GR inh inactive | TrxR1 inh-2 inconclusive | TrxR1 insulin inconclusive | TrxR1 inh-3 49µM
Cc1cc(NS(=O)(=O)c2ccc(NC(=O)CN3C(=O)NC(C)(c4ccccc4)C3=O)cc2)nc(C)n1 (stereo unspecified)	none
COc1ccc([N+](=O)[O-])c(S(=O)(=O)c2ccc(Cl)cc2)n1	RGS4 inh inconclusive, TrxR1 inh-1 0.5µM | GR inh inactive | TrxR1 inh-2 0.13 | TrxR1 insulin 26µM | TrxR1 inh-3 0.041µM
COc1ccc(C(=O)NC(Cc2ccccc2)c2ccc3c(c2)OCCCO3)cc1 (stereo unspecified)	none
COc1cc(C(c2nnnn2C(C)(C)C)N2CCN(c3nc4ccccc4s3)CC2)ccc1O (stereo unspecified)	TrxR1 inh-1 13µM | GR inh inactive | TrxR1 inh-2 inconclusive | TrxR1 insulin inactive | TrxR1 inh-3 0.16µM
Cc1ccc2[nH]c(=O)c(CN(CCCN3CCOCC3)Cc3nnnn3C3CCCC3)cc2c1	TrxR1 inh-1 20µM | GR inh inconclusive | TrxR1 inh-2 inconclusive | TrxR1 insulin 3µM | TrxR1 inh-3 5.4µM
Cc1ccc(NC(=O)CCN2C(=O)c3ccccc3Sc3ncccc32)cc1	TrxR1 inh-1 11µM | GR inh inactive | TrxR1 inh-2 9.5 | TrxR1 insulin inactive | TrxR1 inh-3 inactive
O=C(NP(=O)(N1CCCC1)N1CCCC1)C1=C(N2CCOCC2)/C(=C/c2cccc([N+](=O)[O-])c2)CC1	none
O=C(COC(=O)c1ccc2ncsc2c1)NC(=O)C1CCCCC1	none (no result: Eya2 phos inh, mIDH1 inhibitor) | TRb SRC2 Alpha inactive | HepG2 tox 20µM | TRb SRC2 FluoFP inactive
CCN1C(Nc2ccccc2)=NC[C@@H]1Cc1ccccc1	TrxR1 inh-1 16µM | GR inh inactive | TrxR1 inh-2 inconclusive | TrxR1 insulin inactive | TrxR1 inh-3 0.87µM
CCC(C)(C)n1nnnc1C(c1ccc(O)cc1)N1CCc2ccccc2C1 (stereo unspecified)	TrxR1 inh-1 16µM | GR inh inactive | TrxR1 inh-2 7.5 | TrxR1 insulin inactive | TrxR1 inh-3 0.24µM
C=CCn1c(COc2ccc(F)cc2)nnc1SC(C)C(=O)NCC1CCCO1 (stereo unspecified)	none
CCOC(=O)c1cc(C)sc1NC(=O)CN1CCN(C(=O)c2ccco2)CC1	none
Cc1cc2n(n1)CCCN2C(=O)Nc1ccc(F)c(Cl)c1	none (no result: Eya2 phos inh)
Cc1ccc2c3c([nH]c2c1)C(=O)CC(C)(C)S3	none
O=C(CC(CC(=O)c1ccccc1)C(=O)O)c1ccccc1	none
COc1ccc(OCCOC(=O)c2[nH]c(C)c(C(C)=O)c2C)cc1	none
NC(=O)CSc1nnc(-c2ccco2)n1-c1ccccc1	none
Cc1ccc(C)c(-n2c(Cc3cccs3)n[nH]c2=S)c1	none
Cc1cccc(-c2nc(CS(=O)CC(=O)NCCc3ccccc3)c(C)o2)c1 (stereo unspecified)	none
N#Cc1cc(O)c(-n2nnc3ccccc32)cc1C#N	none
CC1=NN=C(c2ccccc2)C(c2c[nH]c3ccccc23)N1O (stereo unspecified)	TrxR1 inh-1 inconclusive
COCCn1nnnc1C(c1ccc(O)c(OC)c1)N1CCc2ccccc2C1 (stereo unspecified)	RGS4 inh inconclusive, TrxR1 inh-1 5.6µM | GR inh inactive | TrxR1 inh-2 4.7 | TrxR1 insulin inactive | TrxR1 inh-3 0.27µM
COc1cc(/C=C2/C(=O)NN(c3cccc(F)c3)C2=O)ccc1OC(=O)c1ccco1	RGS4 inh inconclusive, TrxR1 inh-1 28µM | GR inh inactive | TrxR1 inh-2 inconclusive | TrxR1 insulin inactive | TrxR1 inh-3 6.8µM
CC(C)Cc1ccc(CN2CCCC(NC(=O)CCN3CCCCC3=O)C2)cc1 (stereo unspecified)	none
CN1c2ccccc2N(C)C1(C)c1cccc2ccccc12	RGS4 inh inconclusive, TrxR1 inh-1 50µM | GR inh inactive | TrxR1 inh-2 inconclusive | TrxR1 insulin inactive | TrxR1 inh-3 4.4µM
